# Data reported in PubChem BioAssay.
# “And” between values parts separate entries of the source, which are not always exact repeats. Equal values may be shown once. The source made the active and inactive calls.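 The calls were made as follows, unless noted: active = compounds whose cell count with miR-34 switched on is under 0.7 times the count with it off; inactive = the rest.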
# Legend:
# [1] = stimulators of nuclear beta-catenin in C2C12, primary screen, imaging, WNT3A-conditioned medium, mouse C2C12, NPC library (AID 1117326; in the data active = nuclear beta-catenin stimulation mostly above about 4.2%, no sharp cut-off; inactive = mostly below about 10%); conditions: stronger effect = higher value
# [2] = stimulators of insulin release from INS-1E, primary screen, cell-based, 5 mM glucose, NPC library (AID 1117329;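 active = compound raises insulin release from rat beta cells at 5 mM glucose, no numeric limit stated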); conditions: rat INS-1E insulin secretion, at 10 µM, stronger effect = higher value
# [3] = growth inhibition of GSK3B-pretreated HCT116 cells – cell-based, CellTiter-Glo, 0.2 to 20 µM (AID 1117336;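 active = compounds lowering colon cancer cell viability after pretreatment blocking the GSK3B kinase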); conditions: HCT116 viability after GSK3B inhibitor, at 20 µM, stronger effect = higher value
# [4] = inhibition of endothelial tube formation, primary screen, imaging, VEGF stimulated, CD31 staining, tube area, NPC library (AID 1117340;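 active = compound that reduces growth-factor-driven endothelial tube area in a mixed cell culture, no cutoff stated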); conditions: VEGF-stimulated ADSC/ECFC co-culture, at 10 µM, stronger effect = higher value
# [5] = glucagon-like peptide 1 release enhancers, primary assay, NCI-H716 cell line, NPC library (AID 1117341;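 active = compound raises GLP1 secretion from the human gut endocrine cells, with no numeric limit stated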); conditions: NCI-H716 cells, at 10 µM, stronger effect = higher value
# [6] = HCT116 colon cancer cell growth inhibition, primary screen, CellTiter-Glo luminescence, NPC library (AID 1117342;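 active = compounds that lower survival of HCT116 colon cancer cells in the luminescence readout, no numeric limit stated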); conditions: at 20 µM (top of the series)
# [7] = CellTiter-Glo luminescent readout of SW480 viability loss, NPC library primary (AID 1117343;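 active = compounds that lower viability of the colon cancer cells in the luminescence readout, with no numeric limit stated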); conditions: CellTiter-Glo luminescence; at 20 µM (top of the series) unless noted
# [8] = decreased DLD-1 cellular survival, CellTiter-Glo luminescent readout, NPC compound collection, primary HTS (AID 1117346;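 active = compounds that lower survival of DLD-1 colon cancer cells in the luminescence readout, no cutoff given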); conditions: DLD-1 viability, CellTiter-Glo luminescence; at 20 µM (top of the series)
# [9] = differential killing of epithelial or mesenchymal cells, primary screen, imaging, PC-3E GFP, TEM4-18 mCherry, co-culture (AID 1345086;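 active = compounds killing one labelled cell type while sparing the other, by normalised counts and ratio limits, not self-fluorescent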;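 as to all read-outs here: cells exposed to compound for 72 h before imaging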;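 as to red/green cell ratio (normalised): normalised mesenchymal count divided by normalised epithelial count so high means epithelial killing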); conditions: imaging cell counts, at 1 µM; for red/green cell ratio (normalised): actives lie on both sides, counts scaled to control wells, 1 = unselective
# [10] = sensitizers of A549 cells to miR-34 induction, primary screen, imaging, A549 dox-inducible miR-34, nuclei and caspase counts (AID 1347080); conditions: A549 miR-34 inducible, Hoechst nuclei count, 48 h
# [11] = survival rescue of mitochondrial mutant cells in low glucose, primary screen, MELAS cybrids, Rieske KO mouse fibroblasts, CellTiter-Glo (AID 1508586;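 active = mean z-score across replicates of 1.96 or higher in either the MELAS or the Rieske mutant cell line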;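 also: z relative to plate mean and SD of compound and empty wells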)
# [12] = target: NAD(+) hydrolase SARM1 (Homo sapiens) (UniProt Q6SZW1); test: SARM1 TIR NADase inhibitors, cell lysate, NAD-Glo luminescence (AID 1508614;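 active = compound whose remaining NAD level is above about 45 nM, limit read from the data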;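 also: higher remaining NAD means stronger inhibition of SARM1 NADase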); conditions: SAM-TIR HEK293T lysate NADase, at 1 µM, stronger effect = higher value
# NAD(+) hydrolase SARM1 (Homo sapiens), sequence (Q6SZW1 whole entry, looked up): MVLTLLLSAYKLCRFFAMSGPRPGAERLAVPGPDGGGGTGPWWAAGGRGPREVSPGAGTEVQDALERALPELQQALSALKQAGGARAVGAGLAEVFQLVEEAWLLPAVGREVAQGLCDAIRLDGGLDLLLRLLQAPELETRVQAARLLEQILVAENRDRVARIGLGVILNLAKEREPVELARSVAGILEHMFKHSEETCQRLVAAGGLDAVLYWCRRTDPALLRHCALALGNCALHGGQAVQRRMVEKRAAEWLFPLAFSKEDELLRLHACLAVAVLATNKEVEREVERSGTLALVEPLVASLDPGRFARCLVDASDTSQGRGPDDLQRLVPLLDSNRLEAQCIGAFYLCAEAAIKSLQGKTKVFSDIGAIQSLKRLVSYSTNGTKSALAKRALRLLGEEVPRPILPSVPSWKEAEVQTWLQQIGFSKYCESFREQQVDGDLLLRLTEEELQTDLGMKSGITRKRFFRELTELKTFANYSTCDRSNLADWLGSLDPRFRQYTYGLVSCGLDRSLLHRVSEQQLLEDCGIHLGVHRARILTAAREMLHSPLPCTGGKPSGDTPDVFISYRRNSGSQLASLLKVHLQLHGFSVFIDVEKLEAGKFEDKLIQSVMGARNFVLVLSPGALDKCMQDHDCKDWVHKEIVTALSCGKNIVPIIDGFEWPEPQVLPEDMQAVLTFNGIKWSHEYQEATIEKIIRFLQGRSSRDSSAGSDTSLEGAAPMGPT
# [13] = hESC survival regulators, cell-based (AID 493140; call rule not given here;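 also: cells exposed to compounds for four days before counting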); conditions: human embryonic stem cell survival screen; stronger effect = higher value
# [14] = liver-stage malaria parasite growth inhibition, primary screen, cell-based, HepG2, luciferase luminescence, HepG2 viability (AID 624349; in the data active = parasite load remaining mostly below about 12%, no sharp cut-off; inactive = mostly above about 10%;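 also: 100% = mean of DMSO negative control wells on the same plate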); conditions: P. berghei liver stage in HepG2, luciferase luminescence, concentration not given here; parasite load remaining: stronger effect = lower value; viability: measured here: HepG2 viability without parasites
# [15] = measured here: epithelial PC-3E GFP cell survival
# [16] = measured here: mesenchymal TEM4-18 mCherry cell survival
# [17] = stronger effect = lower value, cell number ratio, induced over uninduced
# [18] = measured here: relative caspase fold change +Dox/-Dox
# [19] = measured here: total cells with miR-34 induction, stronger effect = lower value
# [20] = measured here: total cells without miR-34 induction
# [21] = MELAS cybrid survival, CellTiter-Glo 48 h, stronger effect = higher value
# [22] = Rieske KO mouse fibroblast survival, CellTiter-Glo 72 h
smiles,measurement,setting,value
CN1CCC(=C2c3ccccc3CCc3cccnc32)CC1,nuclear beta-catenin stimulation,[1]; at 10 µM,-2.3% (inactive)
same,nuclear beta-catenin stimulation,"[1]; stimulation, at 2 µM",-0.6%
same,insulin secretion stimulation,[2],9.4% (inactive)
same,viability decrease,[3],-3.7% (inactive)
same,tube area decrease,[4],15.1% (inactive)
same,GLP1 secretion stimulation,[5],2.5% (inactive)
same,inhibition of viability,[6],-2.7% (inactive)
same,viability decrease (inhibition),[7],13.6% (inactive)
same,viability decrease (inhibition),[8],-0.2% (inactive)
same,red/green cell ratio (normalised),[9],0.76 (inactive)
same,normalised cell number,[9]; [15],1.26
same,normalised cell number,[9]; [16],0.95
same,fold change,[10]; [17],0.929 (inactive) and 0.835 (inactive)
same,fold change,[10]; [18],0.933 and 0.421 and 1.15
same,cell count,[10]; [19],8510 and 8540 and 7120
same,cell count,[10]; [20],9160 and 9200 and 8530
same,z-score,[11]; [21],-0.226 (inactive) and -0.309 (inactive) and -0.701 (inactive)
same,z-score,[11]; [22],-0.00379 and -0.328 and -0.133
same,remaining NAD,[12],10 nM (inactive)
CC(=O)Nc1ncc([N+](=O)[O-])s1,nuclear beta-catenin stimulation,[1]; at 10 µM,-0.3% (inactive)
same,nuclear beta-catenin stimulation,"[1]; stimulation, at 2 µM",0.5%
same,insulin secretion stimulation,[2],-2.2% (inactive)
same,viability decrease,[3],4.2% (inactive)
same,tube area decrease,[4],5.9% (inactive)
same,GLP1 secretion stimulation,[5],-1.7% (inactive)
same,inhibition of viability,[6],12% (inactive)
same,viability decrease (inhibition),[7],9.6% (inactive)
same,viability decrease (inhibition),[8],13.5% (inactive)
same,red/green cell ratio (normalised),[9],1.12 (inactive)
same,normalised cell number,[9]; [15],0.93
same,normalised cell number,[9]; [16],1.04
same,fold change,[10]; [17],0.863 (inactive) and 0.891 (inactive)
same,fold change,[10]; [18],1.13 and 1.04
same,cell count,[10]; [19],8350 and 8950
same,cell count,[10]; [20],9670 and 10000
same,z-score,[11]; [21],-0.179 (inactive)
same,z-score,[11]; [22],-0.168
same,remaining NAD,[12],10 nM (inactive)
C#CCN(C)CCCOc1ccc(Cl)cc1Cl,survival,[13],8.67 (inactive)
same,parasite load remaining,[14],88.7% (inactive) and 89.7% (inactive)
same,viability,[14],100% and 71.8%
same,nuclear beta-catenin stimulation,[1]; at 10 µM,0.3% (inactive)
same,nuclear beta-catenin stimulation,"[1]; stimulation, at 2 µM",-0.5%
same,insulin secretion stimulation,[2],-2.3% (inactive)
same,viability decrease,[3],-91.8% (inactive)
same,tube area decrease,[4],22.3% (inactive)
same,GLP1 secretion stimulation,[5],-0.5% (inactive)
same,inhibition of viability,[6],2.63% (inactive)
same,viability decrease (inhibition),[7],48.3% (inactive)
same,viability decrease (inhibition),[8],13.7% (inactive)
same,red/green cell ratio (normalised),[9],1 (inactive)
same,normalised cell number,[9]; [15],1.14
same,normalised cell number,[9]; [16],1.14
same,fold change,[10]; [17],1.02 (inactive) and 0.917 (inactive) and 0.833 (inactive)
same,fold change,[10]; [18],0.924 and 0.754 and 1.44
same,cell count,[10]; [19],9600 and 8700 and 8160
same,cell count,[10]; [20],9370 and 9480 and 9800
same,z-score,[11]; [21],0.667 (inactive)
same,z-score,[11]; [22],0.294
same,remaining NAD,[12],10 nM (inactive)
O=C(Nc1ccccc1)OCC(CN1CCCCC1)OC(=O)Nc1ccccc1 (centres undefined),survival,[13],16 (inactive)
same,parasite load remaining,[14],59.3% (inactive) and 41.7% (inactive) and 36.2% (inactive)
same,viability,[14],79.1% and 91.5% and 107%
same,nuclear beta-catenin stimulation,[1]; at 10 µM,-0.9% (inactive)
same,nuclear beta-catenin stimulation,"[1]; stimulation, at 2 µM",-0.9%
same,insulin secretion stimulation,[2],14.9% (inactive)
same,viability decrease,[3],36.4% (inactive)
same,tube area decrease,[4],1.6% (inactive)
same,GLP1 secretion stimulation,[5],-0.5% (inactive)
same,inhibition of viability,[6],75.7% (active)
same,viability decrease (inhibition),[7],65.2% (active)
same,viability decrease (inhibition),[8],32.3% (inactive)
same,red/green cell ratio (normalised),[9],0.79 (inactive)
same,normalised cell number,[9]; [15],1.18
same,normalised cell number,[9]; [16],0.92
same,fold change,[10]; [17],0.99 (inactive) and 0.916 (inactive)
same,fold change,[10]; [18],1.08 and 5.69
same,cell count,[10]; [19],8030 and 11400
same,cell count,[10]; [20],8110 and 12500
same,z-score,[11]; [21],0.475 (inactive)
same,z-score,[11]; [22],-0.0131
same,remaining NAD,[12],10 nM (inactive)
CC(=O)CC(c1ccc([N+](=O)[O-])cc1)c1c(O)c2ccccc2oc1=O (centres undefined),survival,[13],21.3 (inactive)
same,parasite load remaining,[14],45.5% (inactive) and 55% (inactive)
same,viability,[14],108% and 91.9%
same,nuclear beta-catenin stimulation,[1]; at 10 µM,-1.1% (inactive)
same,nuclear beta-catenin stimulation,"[1]; stimulation, at 2 µM",-1.3%
same,insulin secretion stimulation,[2],0.6% (inactive)
same,viability decrease,[3],-2.5% (inactive)
same,tube area decrease,[4],-40.9% (inactive)
same,GLP1 secretion stimulation,[5],-5.1% (inactive)
same,inhibition of viability,[6],4.3% (inactive)
same,viability decrease (inhibition),[7],21.6% (inactive)
same,viability decrease (inhibition),[8],4.6% (inactive)
same,red/green cell ratio (normalised),[9],0.82 (inactive)
same,normalised cell number,[9]; [15],1.28
same,normalised cell number,[9]; [16],1.05
same,fold change,[10]; [17],0.921 (inactive)
same,fold change,[10]; [18],1.68
same,cell count,[10]; [19],7660
same,cell count,[10]; [20],8320
same,z-score,[11]; [21],0.273 (inactive)
same,z-score,[11]; [22],0.192
same,remaining NAD,[12],10 nM (inactive)
